# In the library only some 1.4% were active in any assay of this set; here they are far more common.
# OPRM1-OPRD1 ag: agonists of OPRM1-OPRD1 heterodimerization, primary screen, cell-based, luminescence | cells | activation, % at 9.3 µM | actives 0.3% (n = 340,000) | AID 504326, 2011; in the data active means activation above about 18%;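 further: 0% = vehicle-treated cells and 100% = reference agonist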
# HTR5A inv ag: HTR5A inverse agonists in luminescence cell assay, primary screen, counter-screen for OPRM1-OPRD1 heterodimer inverse agonist project, full-deck HTS; 5-hydroxytryptamine receptor 5A (Homo sapiens), P47898; HTR5A cell line, inverse agonism; inhibition, % at 9.3 µM; actives 0.083% (n = 340,000); AID 504634, 2011; in the data active means inhibition mostly above about 23%, no sharp cut-off; inactive means mostly below about 18%;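 further: 0% = cells with DMSO and 100% = no-cell wells with DMSO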
# Target sequence (P47898 whole entry, looked up): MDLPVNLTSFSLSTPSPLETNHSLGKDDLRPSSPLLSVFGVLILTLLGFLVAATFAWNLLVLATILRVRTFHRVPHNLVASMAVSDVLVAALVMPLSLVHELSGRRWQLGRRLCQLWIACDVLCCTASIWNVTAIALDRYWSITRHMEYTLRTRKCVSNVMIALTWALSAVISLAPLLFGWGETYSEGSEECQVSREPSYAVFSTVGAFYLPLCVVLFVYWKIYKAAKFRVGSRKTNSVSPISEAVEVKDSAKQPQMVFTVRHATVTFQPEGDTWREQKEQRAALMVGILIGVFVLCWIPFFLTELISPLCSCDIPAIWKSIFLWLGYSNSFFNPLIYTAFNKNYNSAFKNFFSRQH
# OPRM1-OPRD1 inv: inverse agonists of MOR-DOR heterodimerization, primary screen, cell-based, luminescence. inhibition, % at 9.3 µM. Mu-type opioid receptor (Homo sapiens) + Delta-type opioid receptor (Homo sapiens), …. cell-based MOR-DOR heterodimer luminescence, inverse agonism. AID 504357, 2011. actives 0.21% (n = 340,000); in the data active means inhibition above about 22%, passing the limit was not always enough;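 further: 0% = cells with DMSO and 100% = wells without cells with DMSO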
# HTR5A ag: HTR5A agonists in luminescence cell assay, primary screen, counter-screen for OPRM1-OPRD1 heterodimer agonist project, full-deck HTS; cell-based; activation, % at 9.3 µM; actives 0.61% (n = 340,000); 5-hydroxytryptamine receptor 5A (Homo sapiens), P47898; in the data active means activation mostly above about 9.5%, no sharp cut-off; inactive means mostly below about 7.6%;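 further: 0% = cells with vehicle only and 100% = reference agonist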
# p-CIP stab down: p/CIP-EGFP fusion destabilizers, primary screen, fluorescence, F442A cells; Q05BA5; 16 h; decrease of EGFP signal, % at 10 µM; actives 0.01% (n = 290,000); AID 1984, 2009;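 active means EGFP signal decrease of at least 30% at 10 µM or well 3 SD below plate mean, unless failing retest; inactive means the rest, including hits failing retest or dose response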
# beta cell repl: inducers of MIN6 beta-cell proliferation, primary screen, ATP luminescence, uHTS; MIN6 cells proliferation, ATPlite luminescence, 48 h; cells starved in 0.2% serum; 100% = growth in 10% serum; proliferation, % at 10 µM; actives 0.29% (n = 330,000); AID 2380, 2010;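 active means compounds whose signal lies at least 3.5 SD above the mean of all wells on their plate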;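 further: 0% = DMSO-treated cells in low-serum medium and 100% = 10% serum control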
# * = called active by the depositor; i = inactive; x = no result shown.
SMILES,OPRM1-OPRD1 ag,HTR5A inv ag,OPRM1-OPRD1 inv,HTR5A ag,p-CIP stab down,beta cell repl
CCOC(=O)C(Cc1ccccc1)NC(C)=O (stereo unspecified),-2,-24,10,12*,6,-1
CN(C)c1nc(SCCOC(=O)Nc2ccccc2)nc(N(C)C)n1,9,14,-46,8.8*,-8,-2
COc1cc(C)ccc1OCc1cc(C(=O)N2CCC(c3ccc(F)cc3)C2)no1 (stereo unspecified),1,6,-6,-1,-5,-3
Cn1c(=NC(=O)CCl)sc2ccccc21,47*,-78,-274,57*,-2,-4
Cc1ccc(NS(=O)(=O)c2ccc(NC(=O)c3cccs3)cc2)cc1,7,-10,-38,8.3*,-11,-1
Cc1ccc(-c2cc(C(=O)Nc3cccnc3)c3ccccc3n2)s1,8,-33,-41,10*,5,-4
CCc1ccc(N(CC(=O)NCc2ccc(F)cc2)C(=O)c2csnn2)cc1,-2,-23,10,9.4*,5,2
COC(=O)[C@@H]1Cc2c([nH]c3ccccc23)C(C)(C)N1C(=O)CCl,37*,-147,-172,41*,3,-6
CC(=O)c1ccc(NC(=O)CN2CCOCC2)cc1,-1,5,5,-1,-2,-2
O=C1NC(c2ccccc2)=C(c2ccc3ccccc3n2)C(c2ccccc2)N1 (stereo unspecified),0,3,-2,-1,0,-2
COc1ccc(Cn2c(O)c(C=Nc3ccccc3C(=O)O)c3ccccc3c2=O)cc1,4,-17,-21,6,-6,-4
CCCCCCCCCCCCCCCC[N+](C)(C)Cc1ccc(F)cc1,3,-42,-17,11*,x,x
CCN(CC)c1ccc2cc(-c3nc4ccccc4[nH]3)c(=O)oc2c1,1,-25,-6,8,-335,-6
O=S(=O)(c1ccccc1)C1CC1(c1ccccc1)c1ccccc1 (stereo unspecified),3,4,-11,-1,x,x
O=C(Nc1cccc(S(=O)(=O)N2CCCC2)c1)c1ccc(Cl)nc1,0,-2,-2,0,x,-2
Cc1cc(-c2ccccc2)nc(N/N=C/c2cccnc2)n1,0,-27,0,11*,-14,-2
COc1ccc(CN(Cc2ccc(C(=O)O)cc2)C(=S)Nc2cccc(C)c2)cc1OC,0,-18,1,11,21,-4
Cc1c(C(=O)OC2CCCC2)[nH]c2c1C(=O)CC(c1ccco1)C2 (stereo unspecified),1,-28,-6,10*,-22,-7
COC(=O)[C@]1(Cc2ccccc2)N[C@H](CN(C)C(=O)c2ccc(F)cc2)[C@@H]2C(=O)N(C)C(=O)[C@@H]21,-2,7,9,-2,x,-2
CCOC(=O)c1oc2ccccc2c1NC(=O)COc1ccc(F)cc1,1,-5,-7,0,-16,9.7*
COc1ccc(CN(C)C(=O)Cn2cc(C)c(=O)[nH]c2=O)cc1OC,-1,-6,5,2,x,x
COc1cc(OC)cc(C(=O)N2CCN(S(=O)(=O)c3ccc(Cl)s3)CC2)c1,-1,-5,4,1,x,4
Cc1cc(C)nc(-n2nc(C)cc2NC(=O)CN2CCCC2)n1,-1,0,8,0,-5,3
CCOC(=O)c1c(NC(=O)CN2CCCCC2)sc(CN(C)C)c1-c1ccccc1,-1,-21,8,8.1*,-7,-6
CCOC(=O)CNc1nc(Cl)nc(Nc2ccc(C)cc2)n1,3,6,-18,14*,-13,-1
SMILES,OPRM1-OPRD1 ag,HTR5A inv ag,OPRM1-OPRD1 inv,HTR5A ag,p-CIP stab down,beta cell repl
COc1cc(N)c2ncsc2c1,0,14,-1,-4,x,x
COc1cc(CNCCc2c[nH]c3ccccc23)ccc1OCc1ccc(F)cc1,9,-6,-53,11*,-10,-3
CC1CCCC/C1=N\NS(=O)(=O)c1ccc(Br)cc1 (stereo unspecified),3,-87,-17,11*,10,-2
C=C(C)Cn1c(CCNC(=O)C(C)(C)C)nc2ccccc21,-1,-4,5,10*,7,1
C=C(C)Cn1c(SCC)nc2ccccc2c1=O,6,7,-33,12*,-6,-3
O=C1C(=C(I)I)c2ccccc2-c2ccccc21,41*,-35,-202,9,x,x
CC1CC(C)CN(C(=O)COC(=O)c2ccc3c(c2)OCCO3)C1 (stereo unspecified),-1,3,6,-1,x,2
Cc1cc(C)c2sc(N(CCCN(C)C)C(=O)c3ccc(S(=O)(=O)N4CCCc5ccccc54)cc3)nc2c1,2,-7,-13,3,x,-7
COc1ccc(C)cc1-n1c(SCC(=O)NCC2CCCO2)nc2c([nH]c3ccccc32)c1=O (stereo unspecified),1,-15,-3,2,-10,-2
O=S(=O)(Nc1ccc(Cl)cn1)c1ccc(Cl)cc1,-1,8,4,-3,-10,-3
O=C1CSC(=S)N1Cc1cccs1,1,-3,-7,1,x,x
CCCCOc1ccc(C2(C)CC(=O)NC2=O)cc1 (stereo unspecified),-2,-18,7,12*,-11,-1
Cc1cccc(OC(=O)c2ccc3nccnc3c2)c1,1,-14,-6,9.4*,4,0
COCCNc1nnc(SCC(=O)NNC(=O)c2ccc([N+](=O)[O-])cc2)s1,-2,7,8,-3,x,-1
Cn1c(-c2c(N)n(CCCc3ccccc3)c3nc4ccccc4nc23)nc2ccccc21,58*,3,-313,1,-6,x
O=C(CCNS(=O)(=O)c1ccc2nsnc2c1)N1CCN(c2ccncc2)CC1,1,8,-5,5,x,-2
CN(C)S(=O)(=O)c1ccc(C(=O)N2CCN=C2SCc2ccccc2)cc1,0,-31,0,13*,3,-1
Cc1ccc2nc(Cl)c3nnnn3c2c1,-7,0,38*,0,1,-6
O=C(NC1CCCN(CCc2ccccc2)C1)c1c[nH]c2ccccc12 (stereo unspecified),-2,-7,9,2,14,-3

# Compound activity deposited in PubChem by several laboratories.
